Molecules are shown by their SMILES. “And” between values parts separate entries of the source, which are not always exact repeats. Equal entries are not always repeated. The panel holds about 83,000 compounds, 20% with a hit somewhere; the sample as a whole holds those more often.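 The endpoint reported here, percent growth, reads 100 for growth as untreated, 0 for no net growth and -100 for all cells dead.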 Values without a mark were called inactive. The source made the active and inactive calls. The calls were made as follows: active = growth percent below 10; inactive = the rest.

The test relates to MDA-MB-468 breast. Put plainly: NCI-60 one-dose screen, 48 h (100 = growth as untreated, 0 = no growth, -100 = all killed). The following applies: 10 µM unless noted.
Turning to `Cc1nn(-c2ccccc2)nc1C(=O)Nc1ccccc1C(=O)NCC1CC1`, the growth was 107% and 87.5%.

As for `Cc1nn(-c2ccc(-c3ccc(OC(F)(F)F)cc3)cc2)c2nc(Cc3ccccc3)nc(N)c12`, the growth was 46%.

On to `Cc1cccc(-c2cn3ccnc3c(-c3ccc4ncn(Cc5ccccc5)c4c3)n2)c1`, for which the growth is 83.4%.

Consider `COc1cc(/C=C2\CN(C(=O)CCN3CCC(=NO)CC3)C/C(=C\c3cc(OC)c(OC)c(OC)c3)C2=O)cc(OC)c1OC`, for which the growth is -41.2% (active).

For `CCOc1cccc(/C=N/NC(=O)c2ccccc2Nc2ccnc(C(F)(F)F)c2)c1O`, the growth was -23.6% (active).

`CCCCCCCC/C=C\CCCCCCCC(=O)Oc1cccc2cccnc12`: the growth was 121%.

With `C/C(Nc1ccc(Cl)c(Cl)c1)=C1\CCOC1=O`, the growth is 70.5%.

For the molecule `COc1ccc(-c2ccc3c(c2)sc2nc(-c4ccc(F)cc4)cn23)cc1`, the growth is 66.7%.

As for `Cc1ccc(-c2cc3nc(C(Cl)Cl)nc(-c4ccccc4)n3n2)cc1`, the growth was -16.4% (active).

On to `CS(=O)(=O)Nc1cc(-c2ccc3ncnc(Nc4ccc5[nH]ncc5c4)c3c2)cnc1Cl`, for which the growth is 16.6%.

`COc1ccc(/C=N/NC(=O)c2cn(C3CC3)c3c(OC)c(N4CC5CCCNC5C4)c(F)cc3c2=O)cc1` (centres undefined): the growth was 89.4%.

Turning to `CCOC(=O)Cc1cnn(C)c1NC(=O)c1ccc(Cl)cc1NC(C)=O`, the growth was 89.9%.

With `COC(=O)c1ccc(Cn2cnc3c(N)ncnc32)cc1`, the growth is 106%.

Take `O=C(O)c1occ(Cl)c1Cl`: the growth was 107%.

Take `CN1CCN(CCCn2c(=O)c3sc4ncccc4c3n3nnc(-c4ccccc4)c23)CC1`: the growth is -62% (active).

With `Cl/C(=N\Nc1ccccc1)c1ccccc1`, the growth is 79%.

Regarding `Cc1noc(C)c1-c1cc(O)cc(C(O)c2ccccc2)c1` (centres undefined), the growth was 24.9%.

On to `CN(C)c1cc(NN=C(c2ccc(O)cc2)c2ccc(O)cc2)c([N+](=O)[O-])cc1[N+](=O)[O-]`, for which the growth is 102%.

On to `O=C(O)c1ccc(NC(=O)c2ccc(Nc3ccnc(C(F)(F)F)c3)cc2)cc1`, for which the growth is 99.8%.

`Cn1cc(C(=O)c2nc(-c3cn(C)c4ccc(F)cc34)no2)c2cc(F)ccc21`: the growth was 94.1%.

Consider `CCCCCCCCN(CCCCCCCC)CCCCCCNc1cc(OC)cc2cccnc12`, for which the growth is 68.2%.

As to `Oc1ccc(CCC2CCNc3ccccc32)cc1` (centres undefined), the growth is 46.8%.

`O=C(O)c1cc2ccccc2s1`: the growth is 112%.

As to `CC(=O)N1c2ccccc2NC2=C(C(=O)NC2(C)C)C1c1ccco1` (centres undefined), the growth is 65.9%.

As for `COc1ccc2c(CCCCC(c3ccccc3)c3ccccc3)c3[n+](cc2c1OC)CCc1cc2c(cc1-3)OCO2`, the growth is -75.3% (active).

For the molecule `OC1CC2c3ccccc3C1c1ccccc12` (centres undefined), the growth is 111%.

As for `CC(=O)N1c2ccccc2NC2=C(C(=O)N(Cc3ccccc3)C2(C)C)C1c1ccco1` (centres undefined), the growth is -1.86% (active).

Take `Cn1cc(-c2nn3cc(-c4ccccc4)nc3s2)c2ccccc21`: the growth was 71.5%.

For the molecule `Cc1ccc(-n2c(-c3ccccc3)c(-c3ccccc3)c3c(SCC(=O)n4[nH]c(N)cc4=O)ncnc32)cc1`, the growth was 91.8%.

Take `CCCCN1C(=O)c2cccc3c(-c4ccc5c(c4)ncn5C4CCCCC4)ccc(c23)C1=O`: the growth is 101%.

On to `Cc1ncc(C(=O)Nc2ccc(CN3CCN(C)CC3)c(C(F)(F)F)c2)cc1C#Cc1cnc(NC2CC2)c2ncccc12`, for which the growth is 32%.

With `O=C(Nc1ccc(-n2cc(-c3ccncc3)c(-c3ccc(Cl)c(O)c3)n2)cc1)c1ccc(Cl)c(C(F)(F)F)c1`, the growth was -12% (active).

For the molecule `CSc1nnc(-c2sc3nnc(-c4ccccc4)c(-c4ccccc4)c3c2O)o1`, the growth was 78.9%.

On to `CC1(C)CC[C@]23CC[C@]4(C)[C@H](CC[C@@H]5[C@@]6(C)C/C(=C/c7cccnc7)C(=O)C(C)(C)[C@@H]6CC[C@]54C)[C@H]2[C@H]1OC3=O`, for which the growth is 56.9% [100 µM].

As to `CN1CCN(CCOc2ccc(-c3cnc4c(-c5cccc(F)c5)cnn4c3)cc2)CC1`, the growth is 65.4%.

Turning to `CCCCCOC(=O)c1ccc(NC(=O)CNCC(C)C)cc1`, the growth is 102%.

In the case of `COc1cc2ncnc(Nc3ccc(OCc4cccc(F)c4)c(Cl)c3)c2cc1NC(=O)C1CCCC1`, the growth was -2.53% (active).

In the case of `O=C(Nc1ccc(F)cc1)Nc1ccc(NC(=O)c2cc(Cl)nc3ccccc23)cc1`, the growth is 38.7%.

For `COc1ccc(/C(=C\c2ccc3c(c2)OCO3)C(=O)Nc2nc3ccccc3s2)cc1OC`, the growth was 90.5%.

For the origin of these results see PubChem BioAssay (NCI).
